Measured values taken from article PMC4336329 (PLoS ONE, 2015).
The campaign covered roughly 310,000 compounds. About 14,000 (4.5%) showed an effect of 50% or more. The effect is printed as a negative number. The full list was thinned out, with strong results kept by preference.

These molecules were tested against human ether-à-go-go-related gene (hERG) potassium channel (human, UniProt Q12809) (assay: primary screen, population patch clamp on CHO cells stably expressing hERG; higher = less effect of the substance).
Sequence of human ether-à-go-go-related gene (hERG) potassium channel (Q12809 whole entry, looked up): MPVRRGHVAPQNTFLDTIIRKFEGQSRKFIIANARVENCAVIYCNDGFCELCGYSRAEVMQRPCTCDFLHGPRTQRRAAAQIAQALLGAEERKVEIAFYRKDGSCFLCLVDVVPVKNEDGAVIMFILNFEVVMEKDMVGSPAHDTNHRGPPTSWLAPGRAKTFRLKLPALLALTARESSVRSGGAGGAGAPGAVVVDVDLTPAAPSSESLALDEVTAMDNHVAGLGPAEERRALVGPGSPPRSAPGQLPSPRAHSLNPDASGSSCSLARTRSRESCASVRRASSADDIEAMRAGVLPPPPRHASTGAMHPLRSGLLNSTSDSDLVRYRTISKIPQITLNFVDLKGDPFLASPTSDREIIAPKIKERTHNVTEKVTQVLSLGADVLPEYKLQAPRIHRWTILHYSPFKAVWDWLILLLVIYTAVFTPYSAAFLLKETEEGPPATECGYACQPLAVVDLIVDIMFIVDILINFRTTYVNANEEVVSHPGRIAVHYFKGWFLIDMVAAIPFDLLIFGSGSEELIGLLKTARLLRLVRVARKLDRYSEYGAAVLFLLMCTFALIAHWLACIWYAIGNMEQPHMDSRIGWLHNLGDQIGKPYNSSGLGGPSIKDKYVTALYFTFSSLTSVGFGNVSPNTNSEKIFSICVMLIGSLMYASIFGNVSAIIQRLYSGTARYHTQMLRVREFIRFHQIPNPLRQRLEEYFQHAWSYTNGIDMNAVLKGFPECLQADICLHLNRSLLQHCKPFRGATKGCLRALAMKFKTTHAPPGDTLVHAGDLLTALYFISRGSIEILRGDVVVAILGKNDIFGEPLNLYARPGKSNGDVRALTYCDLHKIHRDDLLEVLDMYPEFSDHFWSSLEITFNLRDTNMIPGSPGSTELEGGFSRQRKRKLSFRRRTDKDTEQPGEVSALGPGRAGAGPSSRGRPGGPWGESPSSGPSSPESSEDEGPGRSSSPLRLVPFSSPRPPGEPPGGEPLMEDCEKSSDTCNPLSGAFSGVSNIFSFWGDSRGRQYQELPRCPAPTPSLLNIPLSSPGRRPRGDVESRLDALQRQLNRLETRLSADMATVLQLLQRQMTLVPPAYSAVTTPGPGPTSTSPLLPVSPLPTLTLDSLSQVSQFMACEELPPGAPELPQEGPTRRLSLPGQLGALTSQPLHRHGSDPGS
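Further: peak tail current of the secondary pulse compared with the same well before compound.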

In order of rising “hERG current change (%, negative = inhibition) at 10uM” value:
1. CCCc1cc(=O)oc2c(C)c(OCC(=O)NCCCn3ccnc3)ccc12  -75.3%
2. Cc1nc2c(-c3ccc(F)cc3)c(C)nn2c(C)c1CCC(=O)N1CCN(c2ccc(F)cc2)CC1  -74.6%
3. COc1ccc(-c2cc(=O)oc3cc(OCC(C)=O)ccc23)cc1  -74.6%
4. CCOC(=O)C1CCN(C(=O)CCc2c(C)nc3c(-c4ccc(F)cc4)c(C)nn3c2C)CC1  -71.1%
5. Cc1nc2c(-c3ccc(F)cc3)c(C)nn2c(C)c1CCC(=O)N1CCN(c2ccccn2)CC1  -69.5%
6. Cc1nc2c(-c3ccc(F)cc3)c(C)nn2c(C)c1CCC(=O)N1CCC2(CC1)OCCO2  -67.8%
7. COc1ccc(-c2cc(=O)oc3cc(OCC(=O)NCCCn4ccnc4)ccc23)cc1  -65.4%
8. COc1ccc(-c2cc(=O)oc3c(C)c(OCC(=O)NCCCn4ccnc4)ccc23)cc1  -63.8%
9. CCCc1cc(=O)oc2c(C)c(OCC(=O)Nc3cccnc3)ccc12  -63.6%
10. Cc1nc2c(-c3ccc(F)cc3)c(C)nn2c(C)c1CCC(=O)N1CCOCC1  -53.3%
11. CC(Oc1ccc2c(-c3ccccc3)cc(=O)oc2c1)C(=O)NCCCn1ccnc1 (centres unmarked)  -52.5%
12. COc1ccc(-c2cc(=O)oc3cc(OC(C)C(=O)NCCCn4ccnc4)ccc23)cc1 (centres unmarked)  -50.8%
13. O=C(COc1ccc2c(-c3ccccc3)cc(=O)oc2c1)NCCCn1ccnc1  -48.7%
14. Cc1c(OCC(=O)NCCCn2ccnc2)ccc2c3c(c(=O)oc12)CCCC3  -48.2%
15. CCc1cc(=O)oc2c(C)c(OCC(=O)NCCCn3ccnc3)ccc12  -45.9%
16. Cc1nc2c(-c3ccccc3)c(C)nn2c(C)c1CCC(=O)N1CCC2(CC1)OCCO2  -40.5%
17. COC(=O)COc1ccc2c(-c3ccc(OC)cc3)cc(=O)oc2c1  -39.2%
18. COCCCNC(=O)CCc1c(C)nc2c(-c3ccc(F)cc3)c(C)nn2c1C  -38.5%
19. Cc1nc2cc(-c3cccc(F)c3)nn2c(C)c1CCC(=O)N1CCC2(CC1)OCCO2  -37.5%
20. CCN(CCn1cccn1)C(=O)CCc1nnc(CCCc2ccccc2)o1  -37%
21. Cc1nc2c(-c3ccccc3)c(C)nn2c(C)c1CCC(=O)N1CCOCC1  -33.9%
22. Cc1c(C)c2ccc(OCC(=O)NCCCn3ccnc3)c(C)c2oc1=O  -32.7%
23. COc1ccc(-c2cc(C(=O)N(C)CCc3ccc(OC)c(OC)c3)c3ccccc3n2)cc1  -29.4%
24. Cc1c(OCC(=O)NCCCn2ccnc2)ccc2c3c(c(=O)oc12)CCC3  -26.7%
25. Cc1cc(=O)oc2c(C)c(OCC(=O)Nc3cccnc3)ccc12  -25.3%
26. Cc1nc2c(-c3ccc(F)cc3)c(C)nn2c(C)c1CCC(=O)NCCN1CCOCC1  -24.3%
27. COC(CNC(=O)CCc1c(C)nc2c(-c3ccc(F)cc3)c(C)nn2c1C)OC  -21.8%
28. Cc1nc2c(-c3ccc(F)cc3)c(C)nn2c(C)c1CCC(=O)N1CCC(Cc2ccccc2)CC1  -21.2%
29. COc1ccccc1NC(=O)CCc1c(C)nc2c(-c3ccc(F)cc3)c(C)nn2c1C  -20.3%
30. Cc1oc2c(C)c3oc(=O)c(CCC(=O)NCCCN4CCCC4=O)c(C)c3cc2c1C  -14.8%
31. Cc1cc(C)c(OCC(=O)NCC2COc3ccccc3O2)c(C)c1 (centres unmarked)  -13.9%
32. CCCNC(=O)NC(=O)COC(=O)c1cccc(NS(=O)(=O)c2ccc(F)c(F)c2)c1  -12%
33. Cc1nc2c(-c3ccc(F)cc3)c(C)nn2c(C)c1CCC(=O)Nc1ccccc1F  -10.7%
34. COc1ccc(CNC(=O)CN2CCN(c3cccc(C)c3C)CC2)cc1  -8.46%
35. O=C(Nc1ncn[nH]1)c1ccc(S(=O)(=O)N2CCOCC2)cc1  -5.88%
36. CC(Oc1ccc2c3c(c(=O)oc2c1)CCCC3)C(=O)NCCCn1ccnc1 (centres unmarked)  -2.45%
37. CCN(CC(=O)Nc1ccccc1OC)C(=O)CSCc1ccc(C)cc1  -2.36%
38. CC(=O)COc1ccc2c(-c3ccccc3)cc(=O)oc2c1  -1.91%
39. CCCCCCc1nnc(N)s1  -0.995%
40. CCCCC(CCC(=O)O)(C(=O)OCC)c1csc(Nc2ccc(C)cc2)n1 (centres unmarked)  -0.891%
41. Cc1ccc(N2C(=O)CC(c3ccsc3)C3=C2CC(C)(C)CC3=O)cc1 (centres unmarked)  3.75%
42. Cc1c(C)c2ccc(OCC(=O)Nc3cccnc3)c(C)c2oc1=O  3.99%
43. CC(C)c1ccc(NC(=O)CN2C(=O)NC3(CCCC3)C2=O)cc1  5.63%
44. COc1cccc(C(=O)OCCN2CCOCC2)c1.Cl  6.33%
45. COc1ccc(CN2C(=O)C(C)S/C2=N/N=C/c2ccco2)cc1 (centres unmarked)  6.37%
46. Cc1cc(=O)oc2cc(OCC(=O)NCCCn3ccnc3)ccc12  7.58%
47. CCc1cc(=O)oc2cc(OC(C)C(=O)NCCCn3ccnc3)ccc12 (centres unmarked)  9.41%
48. Cc1cc(=O)oc2cc(OC(C)C(=O)NCCCn3ccnc3)ccc12 (centres unmarked)  9.44%
49. O=C(CSc1nnc(CNC(=O)c2ccccc2F)o1)NC1CCCC1  10.7%
50. O=c1[nH]c(=S)c2ncn(-c3ccccc3)c2[nH]1  11.7%
51. CC(C)(C)c1cc(NC(=O)c2ccc(OC3CCCC3)cc2)no1  14.2%
52. Cc1cc(=O)n(C2CCS(=O)(=O)C2)[nH]1 (centres unmarked)  14.7%
53. COc1ccc(C(C(=O)NC2CCCC2)N(C(=O)CNC(=O)c2ccco2)c2cccnc2)cc1 (centres unmarked)  14.7%
54. COc1cc(/C=C/C(=O)O)cc(S(=O)(=O)Nc2ccccc2SC)c1OC  15.5%
55. CC(c1ccco1)N(C(=O)c1cccc(S(=O)(=O)N(C)C)c1)c1ccccn1 (centres unmarked)  16%
56. CC(Oc1ccc2ccc(=O)oc2c1)C(=O)NCCCn1ccnc1 (centres unmarked)  28.5%
